Screening data (PubChem)
Tau fluor counter: counter-screen for tau fibril formation inhibitors; tau K18 P301L Alexa594 fluorescence, heparin fibrillization; Potency, µM (top dose mostly 57.7 µM), without a hit: at the top dose activity change, negative = decrease; 280,000 compounds, 0.93% hits; note: potency is the fitted concentration of half-maximal effect; nearly all actives have a fitted effect of over 55% in size
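Human K18 P301L tau (15 uM unlabeled plus 0.24 uM Alexa 594-labeled, final) in 100 mM sodium acetate pH 7 was mixed with compound and 20 uM heparin and incubated 6 hr at 37 C.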
Tau FP inhib: blocks human tau fibril formation measured by polarization. P10636. K18 P301L tau heparin fibrillization, Alexa594 FP, 6 h. Potency, µM (doses to about 57.7 µM), without a hit: at the highest dose activity, negative = inhibition, hits mostly inhibitors. 280,000 compounds, 0.39% hits; note: potency is the fitted concentration of half-maximal effect; nearly all actives have a fitted effect of over 55% in size
Target sequence (P10636 561-689 P618L limits assumed): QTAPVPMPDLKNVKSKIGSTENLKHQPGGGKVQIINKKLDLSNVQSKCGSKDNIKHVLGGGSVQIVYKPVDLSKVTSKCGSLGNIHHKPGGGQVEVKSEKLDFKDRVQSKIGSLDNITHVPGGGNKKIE
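Read-out: fluorescence polarization of Alexa 594-labeled tau (0.24 uM), 555 nm excitation, 632 nm emission. Mixtures held 15 uM unlabeled K18 P301L, compound and 20 uM heparin, pH 7 acetate buffer, incubated 6 hr at 37 C.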
Coupling enz: coupling enzyme interference in Giardia aldolase counter-screen; coupling enzyme system counterscreen, AmpLite Red fluorescence; activity change, negative = inhibition, % at 58.2 µM, hits read low; 290,000 compounds, 0.67% hits; AID 2472; in the data active = activity change below about -30%
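Compounds tested against the coupling enzymes alone at 57.5 uM final; readout was AmpLite Red fluorescence (525/598 nm) after 20 min at RT.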
Tau ThT inhib: tau fibrillization inhibition (ThT binding); recombinant tau K18 P301L (four-repeat tau fragment), heparin-induced fibrillization, ThT fluorescence; Potency, µM (doses to about 57.4 µM), without a hit: top-dose activity, negative = inhibition, most hits filed as inhibitors; AID 1460; P10636; 270,000 compounds, 2.1% hits; note: potency is the fitted concentration of half-maximal effect; nearly all actives have a fitted effect of over 55% in size
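Aggregation was driven by heparin (20 uM final) acting on recombinant tau […] bearing P301L in 100 mM sodium acetate pH 7; fibrils were detected with Thioflavin T.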
USP1 inh: inhibitors of human USP1/UAF1 deubiquitinase. recombinant USP1/UAF1, Ub-Rhodamine cleavage fluorescence. AID 743255. O94782. Potency, µM (doses to about 57.1 µM), without a hit: at the highest dose activity change, negative = inhibition, actives largely listed as inhibitors. 390,000 compounds, 0.23% hits; note: potency is the fitted concentration of half-maximal effect; nearly all actives have a fitted effect of over 60% in size
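USP1/UAF1 complex (1 nM) preincubated 15 min at room temperature with compound, then Ub-Rho substrate (150 nM final) added. Kinetic fluorescence at 480/540 nm over 6 reads at 60 s intervals; 50 mM HEPES pH 7.8, 0.5 mM EDTA, 0.1 mg/ml BSA, 1 mM TCEP, 0.01% Tween-20.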
Active calls of the source: *; ? = inconclusive; . = not tested or not shown; ! = not active in a repeat; [ ] = another dose, or the depositor's remark. Only some compounds are listed: those with a hit (about 2.3% of all), similar ones and a draw of the others. Unless noted, calls come from the whole dose curve; as a rule, active = well fitted curve in the direction sought with a large enough effect; inconclusive = small, poorly fitted or top-dose-only effect, or another doubt; inactive = no such curve, though single readings can be large; an effect the other way counts as inactive or inconclusive. % is set by controls: 0 for no effect and ±100 for the full control effect.

SMILES	Tau fluor counter	Tau FP inhib	Coupling enz	Tau ThT inhib	USP1 inh
CCC(C)C(=O)Nc1nc(C)c(-c2csc(Nc3ccccc3OC)n2)s1 (stereo not drawn)	13µM*[quencher]	16%	-6	?	13%
CSc1ccc(C(=O)N2CCC(CCC(=O)NCc3ccc(F)cc3)CC2)cc1	.	.	2	.	-26%
CC1=NN(Cc2ccccc2)C(=O)/C1=C\c1ccc(N(C)C)cc1	-23%	-1%	-4	20µM*	-6%
COc1ccc2c(c1)NC(C)(C)C=C2C	?	-13%	-33*	?	-13%
Nc1ccccc1Nc1cc(-c2ccccc2)nn1-c1cccc(Cl)c1	11µM*[quencher]	?	-6	?	-23%
COc1ccc(Nc2cc(C(=O)NCCCN(C)C3CCCCC3)c3ccccc3n2)cc1	11µM*[quencher]	?	.	?	?
O=C(Nc1nc2c(F)cccc2s1)C1CC1	.	.	3	.	-11%
C=Cc1c(C)c2cc3[nH]c(cc4nc(cc5nc(cc1[nH]2)C(C)=C5CCC(=O)O)C(CCC(=O)O)=C4C)c(C)c3C=C	16µM*[quencher]	25µM*	-14	16µM*	?
Cc1ccc(S(=O)(=O)c2cn(CC(=O)Nc3ccc4c(c3)OCO4)c3ccccc3c2=O)cc1	?	5%	.	-3%	-10%
O=C(CC1CCS(=O)(=O)C1)Nc1ccc[nH]c1=O (stereo not drawn)	8%	8%	-52*	-2%	-15%
Cc1cc(NC(=O)Nc2ccc3c(ccn3C)c2)sn1	13µM*[quencher]	?	1	?	15%
COc1cc(OC)c(NC(=S)Nc2cc(Cl)cc(Cl)c2)cc1Cl	25µM*[quencher]	3%	-2	?	-14%
CCOC(=O)c1cc(-c2cccnc2)nn1-c1ccccc1	-3%	-2%	-6	-1%	-27%
Cc1ccc(N=Nc2ccc(N)cc2C)c(S(N)(=O)=O)c1	?	15%	2	14µM*	-20%
CC(=O)OCCNc1cc(Sc2nc3ccccc3[nH]2)c2nonc2c1[N+](=O)[O-]	-2%	0%	1	0%	1%
Cc1c2ccccc2c(CSC(=N)N)c2ccccc12	-28%	?	-5	13µM*	.
Cc1cc(Nc2ccc(C(=O)O)c(O)c2)n2ncnc2n1	-9%	1%	.	-12%	-24%
CCCN1CCC(=NNc2ccc(S(=O)(=O)N3CCOCC3)cc2[N+](=O)[O-])CC1	-11%	4%	1	0%	-2%
CC12CCC(=O)N1C(C(=O)N1CCN(c3ccc([N+](=O)[O-])cc3)CC1)CS2 (stereo not drawn)	.	.	.	.	-15%
Cc1cccc(NCC(=O)N/N=C\c2cccc(Oc3ccccc3)c2)c1	?	?	1	?	-19%
Cc1nc(Nc2ccc(C(=O)O)cc2)nc(Nc2ccc(C(=O)O)cc2)c1[N+](=O)[O-]	-8%	0%	1	?	?
CC(=O)/C(N=Nc1ccc(SC(F)F)cc1)=C(\C)O	-12%	2%	-3	?	0%
COc1ccc(Nc2nnc(-c3cc4c(ccc5ccccc54)oc3=O)s2)cc1	?	3%	.	5µM*	7%
CCOc1cc(CNc2ccc(O)cc2)cc(Cl)c1OCc1ccccc1	16µM*[quencher]	-8%	.	?	28µM*
NS(=O)(=O)c1ccc(O)c(NC(=O)c2ccc([N+](=O)[O-])o2)c1	-18%	18µM*	-1	25µM*	-20%
Cc1ccc2c(c1)N(CC(=O)NCCCN1CC(C)CC(C)C1)C(=O)c1cccnc1O2 (stereo not drawn)	.	.	1	.	-5%
CCOC(=O)C1=C(C)Nc2sc(C(=O)c3ccc(F)cc3)c(N)c2C1c1ccc(C(=O)OC)cc1 (stereo not drawn)	16µM*[quencher]	?	-5	-2%	-14%
CC(=Nc1ccc(C)cc1C)c1sc2ccccc2c1O	-27%	15%	-6	?	35µM*
COc1ccc(-c2[nH]c(-c3cccc(OC)c3)nc2SCC(=O)NC2CCCC2)cc1	13µM*![quencher]	?	-4	?	3%
CCc1nnc(NC(=O)C(c2ccccc2)c2ccccc2)s1	.	.	3	.	-3%
